Our source for the Potency values is PubChem BioAssay (Tox21).

Each structure is given as a SMILES string. Activity calls are given as the source filed them. A call without a number means that no potency is given here. Calls come from the whole dose curve.

Sequence of Muscarinic acetylcholine receptor M1 (Homo sapiens) (P11229 whole entry, looked up): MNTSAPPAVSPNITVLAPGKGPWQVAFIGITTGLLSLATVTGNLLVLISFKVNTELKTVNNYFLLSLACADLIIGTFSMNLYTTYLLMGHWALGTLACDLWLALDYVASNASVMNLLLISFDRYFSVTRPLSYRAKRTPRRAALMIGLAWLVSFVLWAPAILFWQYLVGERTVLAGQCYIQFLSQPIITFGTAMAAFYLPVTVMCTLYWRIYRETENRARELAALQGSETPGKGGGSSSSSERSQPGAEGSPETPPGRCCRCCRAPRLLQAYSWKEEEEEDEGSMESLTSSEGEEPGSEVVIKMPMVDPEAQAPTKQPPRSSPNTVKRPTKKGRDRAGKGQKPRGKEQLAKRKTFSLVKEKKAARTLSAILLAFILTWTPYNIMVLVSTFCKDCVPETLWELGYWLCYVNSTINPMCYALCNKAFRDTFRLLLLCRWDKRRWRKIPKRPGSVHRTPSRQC

In the experiment the target is Muscarinic acetylcholine receptor M1 (Homo sapiens) (UniProt P11229). The experiment is described as follows: Cholinergic receptor muscarinic 1 (CHRM1) small molecule agonists, cell-based qHTS assay (AID 1963589). Note: nearly all actives have a fitted effect of over 35% in size. The note with it: CHRM1-CHO cells, agonist mode, calcium flux fluorescence; series mostly up to 76.8 µM. The source says:
National Center for Advancing Translational Sciences [NCATS]
Division of Preclinical Innovation [DPI]
U.S. Environmental Protection Agency [EPA]
National Institutes of Environmental Health Sciences [NIEHS]
National Toxicology Program [NTP]
U.S. Food and Drug Administration [FDA]
The CHRM1 is a muscarinic receptor. This receptor plays a crucial role in learning and memory processes and has long been identified as a promising therapeutic target for the improvement of cognitive decline in Alzheimer's disease (AD). The CHRM1-CHO cell line stably expressing human muscarinic acetylcholine receptor M1 (CHRM1) can be used for screening agonists and antagonists of interactions between CHRM1 and its ligands. The CHRM1-CHO Calcium Flux Assay is a homogeneous fluorescence-based assay for detecting the intracellular calcium level using FDSS kinetic plate reader system.
CHRM1-CHO cells were dispensed at 1000 cells/3uL/well in 1536-well black-clear bottom plates using a Multidrop Dispenser. After the assay plates were incubated at a 37 C/5% CO2 incubator for 18 h, 3 uL of Dye Loading Buffer was transferred to the assay plate by a Flying Reagent Dispenser. The assay plates were incubated at 37 C for 1h. For agonist mode, 23 nL of compounds dissolved in DMSO, positive controls or DMSO only was transferred to the assay plate by a pin tool. […] Each test compound was measured at 15 concentrations in three independent runs.
(In general: Quantitative high-throughput screening tests each substance at several concentrations.)
Consider `CCC(O)OC(O)CC` (stereo not given), for which the Potency entry was “inactive”. Under `O=C(O)[C@H](O)[C@@H](O)[C@H](O)[C@H](O)CO` stands “inactive”; under `OC[C@H]1O[C@@H](Oc2ccc(O)cc2)[C@H](O)[C@@H](O)[C@@H]1O`, “inactive”.

For `O=C(O)CCCCCCCC(=O)O`, the Potency result is “inactive”. Under `C=C(C)C(N)=O` stands “inactive”; under `CN(C)c1ccc(C(=C2C=CC(=[N+](C)C)C=C2)c2ccccc2)cc1`, “inactive”. Next, `CCOCC(=O)O`: “inactive”. Next, `CCCCCCCCO`: “inactive”. For the compound `O=c1cc[nH]c(=O)[nH]1`, the Potency result was “inactive”. As for `CC(C)=CCC/C(C)=C/C=O`, the Potency entry is “inactive”. Next, `CC(=O)Oc1ccc(C)cc1`: “inactive”. Next, `CC(=O)CC(=O)N(C)C`: “inactive”. Next, `CCCCC/C=C\C/C=C\CCCCCCCC(=O)O`: “inactive”; `CC(=O)OC(C)C`: “inactive”. As to `c1ccc(Oc2ccccc2)cc1`, the Potency result was “inactive”. Consider `C=CCc1ccc(OC)c(OC)c1`, for which the Potency entry is “inactive”. Under `CC(C)CC(=O)CC(C)CC(C)C` (stereo not given) stands “inactive”. For `CCCOC(=O)NCCCN(C)C`, the Potency result was “inactive”. Under `CC(=O)c1ccc(S(=O)(=O)NC(=O)NC2CCCCC2)cc1` stands “inactive”; under `O=c1c(O)c(-c2ccc(O)c(O)c2)oc2cc(O)cc(O)c12`, “inactive”; under `OCCOCCN1CCN(C(c2ccccc2)c2ccc(Cl)cc2)CC1` (stereo not given), “inactive”.

Regarding `Cc1ccc(S(=O)(=O)N=C=O)cc1`, the Potency entry was “inactive”.

Regarding `NC1CCCCC1`, the Potency result is “inactive”.

`CCCCC/C=C\C/C=C\CCCCCCCC(=O)OC`: the Potency result is “inactive”.

For `O=C(OCC1CCC2OC2C1)C1CCC2OC2C1` (stereo not given), the Potency entry is “inactive”. Next, `CCCCC1(COC(=O)CCC(=O)O)C(=O)N(c2ccccc2)N(c2ccccc2)C1=O`: “inactive”. Take `O=C(O)CCCCC(=O)O`: the Potency entry is “inactive”. Next, `NS(=O)(=O)c1cc2c(cc1Cl)NC=NS2(=O)=O`: “inactive”; `COC(=O)C(C)Oc1ccc(Oc2ncc(C(F)(F)F)cc2Cl)cc1` (stereo not given): “inactive”. Next, `Clc1ccccn1`: “inactive”; `O=C(O)c1cccc(C(=O)O)c1`: “inactive”. Under `CCCCCCOC(C)=O` stands “inactive”; under `COc1cc([C@H]2Oc3cc([C@H]4Oc5cc(O)cc(O)c5C(=O)[C@@H]4O)ccc3O[C@@H]2CO)ccc1O`, “inactive”; under `C[Si]1(C)O[Si](C)(C)O[Si](C)(C)O[Si](C)(C)O1`, “inactive”. As for `CCCCCCCCCCC=CC1CC(=O)OC1=O` (stereo not given), the Potency result was “inactive”. Turning to `Cc1ccccc1C=O`, the Potency entry was “inactive”. `CCc1nc(N)nc(N)c1-c1ccc(Cl)cc1`: the Potency entry is “inactive”. `c1ccc2cc3c(ccc4ccccc43)cc2c1`: the Potency entry is “inactive”. In the case of `CC(C)(C)[C@@H](O)[C@@H](Cc1ccc(Cl)cc1)n1cncn1`, the Potency result was “inactive”. Regarding `O=C1OC(c2ccc(O)cc2)(c2ccc(O)cc2)c2ccccc21`, the Potency result is “inactive”.
